The supplement of paper PMC13380429

Experiments:
[1] = system: Vero E6 infected with SARS-CoV-2; experiment: morphology score (similarity to uninfected cells); higher = more like uninfected cells; conditions: 24 h
[2] = system: Vero E6 infected with SARS-CoV-2; experiment: SARS-CoV-2 infection rate relative to infected DMSO; higher = more infection, active = 60 or less; conditions: 24 h

SMILES: O=C(COc1ccc(Cl)cc1)N1CCN(Cc2ccc3c(c2)OCO3)CC1 [fipexide] (10 µM)
- morphology score [1]: -0.165
- SARS-CoV-2 infection rate [2]: 112% (inactive)

SMILES: O=C(O)c1cc(-c2ccc(F)cc2F)ccc1O [diflunisal] (10 µM)
- morphology score [1]: -0.15
- SARS-CoV-2 infection rate [2]: 110% (inactive)

SMILES: CN1CCN(C(=O)c2nc3ccc(Cl)cc3[nH]2)CC1 (10 µM)
- morphology score [1]: 0.119
- SARS-CoV-2 infection rate [2]: 108% (inactive)

SMILES: COC(=O)C1=C(C#N)NC(C)=C(C(=O)OC(C)C)C1c1cccc([N+](=O)[O-])c1 (centres undefined) [nilvadipine] (10 µM)
- morphology score [1]: -0.0761
- SARS-CoV-2 infection rate [2]: 106% (inactive)

SMILES: CC(=O)N1N=C(c2ccc(N)cc2)c2cc3c(cc2C[C@H]1C)OCO3 [talampanel] (10 µM)
- morphology score [1]: -0.0668
- SARS-CoV-2 infection rate [2]: 104% (inactive)

SMILES: CCn1cc(C(=O)O)c(=O)c2cc(F)c(N3CCN(C)CC3)cc21 [pefloxacin] (10 µM)
- morphology score [1]: 0.158
- SARS-CoV-2 infection rate [2]: 91.5% (inactive)

SMILES: CCCCCCC[N+](CC)(CC)CCCCc1ccc(Cl)cc1 [clofilium] (10 µM)
- morphology score [1]: 0.0344
- SARS-CoV-2 infection rate [2]: 118% (inactive)

SMILES: O=C(O)c1ccccc1O [salicylic-acid] (10 µM)
- morphology score [1]: 0.0239
- SARS-CoV-2 infection rate [2]: 107% (inactive)

SMILES: O=c1[nH]cnc2c([C@@H]3N[C@H](CO)[C@@H](O)[C@H]3O)c[nH]c12 [forodesine] (10 µM)
- morphology score [1]: 0.155
- SARS-CoV-2 infection rate [2]: 103% (inactive)

SMILES: CSCC[C@H](NC(=O)[C@H](CC(C)C)NC(=O)[C@@H](Cc1c[nH]c2ccccc12)NC(=O)[C@H](Cc1ccccc1)N(C)C(=O)[C@@H](Cc1c[nH]c2ccccc12)NC(=O)[C@@H](N)CCCNC(=N)N)C(N)=O [antagonist-g] (10 µM)
- morphology score [1]: -0.124
- SARS-CoV-2 infection rate [2]: 114% (inactive)

SMILES: CCOc1ccc(/C=C2\NCCc3cc(OCC)c(OCC)cc32)cc1OCC [drotaverine] (10 µM)
- morphology score [1]: 0.156
- SARS-CoV-2 infection rate [2]: 104% (inactive)

SMILES: COc1cc2c(cc1OC)-c1c(C)c3ccc(OC)c(OC)c3c[n+]1CC2 [dehydrocorydaline] (10 µM)
- morphology score [1]: 0.0289
- SARS-CoV-2 infection rate [2]: 104% (inactive)

SMILES: CC(C)CNc1ccnc(NCc2csc(-c3ccccc3)n2)n1 (0.833333 µM)
- morphology score [1]: -0.0256
- SARS-CoV-2 infection rate [2]: 106% (inactive)

SMILES: Oc1ccc(Cl)c2c1CCC2 [chlorindanol] (10 µM)
- morphology score [1]: 0.109
- SARS-CoV-2 infection rate [2]: 102% (inactive)

SMILES: c1cc(CN2CCCNCCNCCCNCC2)ccc1CN1CCCNCCNCCCNCC1 [plerixafor] (10 µM)
- morphology score [1]: 0.0853
- SARS-CoV-2 infection rate [2]: 95.5% (inactive)

SMILES: Oc1ccc(-c2nc3cc(O)cc(Br)c3o2)cc1 (10 µM)
- morphology score [1]: 0.128
- SARS-CoV-2 infection rate [2]: 94.5% (inactive)

SMILES: CC(C)(C)NC(=O)N[C@H](C(=O)N1C[C@H]2[C@@H]([C@H]1C(=O)NC(CC1CCC1)C(=O)C(N)=O)C2(C)C)C(C)(C)C (some centres undefined) [Boceprevir] (10 µM)
- morphology score [1]: 0.133
- SARS-CoV-2 infection rate [2]: 100% (inactive)

SMILES: O=C(c1ccc(F)cc1)C1CCN(CCn2c(=O)[nH]c3ccccc3c2=O)CC1 [ketanserin] (10 µM)
- morphology score [1]: 0.144
- SARS-CoV-2 infection rate [2]: 106% (inactive)

SMILES: Cc1cn2c(N)c(Cl)cc(C(=O)NCC3CCN(CC(C)C)CC3)c2n1 (10 µM)
- morphology score [1]: 0.221
- SARS-CoV-2 infection rate [2]: 103% (inactive)

SMILES: CC(C)NCC(O)c1ccc(N)c(C#N)c1 (centres undefined) [cimaterol] (10 µM)
- morphology score [1]: -0.059
- SARS-CoV-2 infection rate [2]: 104% (inactive)

SMILES: CSCC1CN(/N=C/c2ccc([N+](=O)[O-])o2)C(=O)O1 (centres undefined) [inimur] (10 µM)
- morphology score [1]: 0.187
- SARS-CoV-2 infection rate [2]: 92% (inactive)

SMILES: O=C(O)CCNc1cc(N2CCc3ccccc3CC2)nc(-c2cccnc2)n1 (10 µM)
- morphology score [1]: 0.165
- SARS-CoV-2 infection rate [2]: 108% (inactive)

SMILES: CC1COc2c(N3CCN(C)CC3)c(F)cc3c(=O)c(C(=O)O)cn1c23 (centres undefined) [ofloxacin] (10 µM)
- morphology score [1]: 0.0901
- SARS-CoV-2 infection rate [2]: 104% (inactive)

SMILES: FC(F)(F)c1ccc(CNc2ccc(Cc3c[nH]c4ncc(Cl)cc34)cn2)cn1 [pexidartinib] (10 µM)
- morphology score [1]: 0.473
- SARS-CoV-2 infection rate [2]: 77.5% (inactive)

SMILES: C[C@@H](O)[C@H]1C(=O)N2C(C(=O)[O-])=C(SC3Cn4cnc[n+]4C3)[C@H](C)[C@H]12 (some centres undefined) [biapenem] (10 µM)
- morphology score [1]: -0.0332
- SARS-CoV-2 infection rate [2]: 99.5% (inactive)

SMILES: O=C(NC1CCNCC1)[C@@H]1CC[C@@H]2CN1C(=O)N2OS(=O)(=O)O [relebactam] (10 µM)
- morphology score [1]: 0.0111
- SARS-CoV-2 infection rate [2]: 110% (inactive)

SMILES: CCCn1c(=O)c2[nH]cnc2n(-c2ccc(Cl)cc2)c1=O [arofylline] (10 µM)
- morphology score [1]: 0.178
- SARS-CoV-2 infection rate [2]: 108% (inactive)

SMILES: CCN[C@H]1C[C@H](C)S(=O)(=O)c2sc(S(N)(=O)=O)cc21 [dorzolamide] (10 µM)
- morphology score [1]: 0.0923
- SARS-CoV-2 infection rate [2]: 100% (inactive)

SMILES: COc1cccc(-c2cc(F)ccc2[C@H]2Cc3nc(N)nc(C)c3C(=O)N2)n1 (0.833333 µM)
- morphology score [1]: 0.125
- SARS-CoV-2 infection rate [2]: 99% (inactive)

SMILES: CS(=O)(=O)N1CCN(Cc2cc3nc(-c4cccc5[nH]ncc45)nc(N4CCOCC4)c3s2)CC1 (10 µM)
- morphology score [1]: -0.319
- SARS-CoV-2 infection rate [2]: 89% (inactive)

SMILES: CN(C)CCC=C1c2ccccc2CCc2ccccc21 [amitriptyline] (10 µM)
- morphology score [1]: 0.0472
- SARS-CoV-2 infection rate [2]: 100% (inactive)

SMILES: COc1cc(C[C@H]2c3cc(OC)c(OC)cc3CCN2C)c(Oc2cc3c(cc2OC)-c2c(OC)c(OC)cc4c2[C@H](C3)N(C)CC4)cc1OC [thaliblastine] (10 µM)
- morphology score [1]: 0.443
- SARS-CoV-2 infection rate [2]: 30.5% (active)

SMILES: CN(Cc1cc(Br)cc(Br)c1N)C1CCCCC1 [bromhexine] (10 µM)
- morphology score [1]: -0.0228
- SARS-CoV-2 infection rate [2]: 102% (inactive)

SMILES: Cc1ccc(Nc2c(F)cccc2Cl)c(CC(=O)O)c1 [lumiracoxib] (10 µM)
- morphology score [1]: 0.182
- SARS-CoV-2 infection rate [2]: 109% (inactive)

SMILES: Cc1ccc(S(=O)(=O)NC(=O)NN2CCCCCC2)cc1 [tolazamide] (10 µM)
- morphology score [1]: 0.103
- SARS-CoV-2 infection rate [2]: 100% (inactive)

SMILES: C/C(=N\NC(=O)C(NC(=O)c1ccccc1)c1n[nH]c(=O)c2ccccc12)c1cccc(Br)c1 (centres undefined) (10 µM)
- morphology score [1]: 0.029
- SARS-CoV-2 infection rate [2]: 98.5% (inactive)

SMILES: OCCN1CCN(CC/C=C2/c3ccccc3Sc3ccc(Cl)cc32)CC1 [zuclopenthixol] (0.833333 µM)
- morphology score [1]: 0.0109
- SARS-CoV-2 infection rate [2]: 110% (inactive)

SMILES: N#C[C@H](O[C@@H]1O[C@H](CO[C@@H]2O[C@H](CO)[C@@H](O)[C@H](O)[C@H]2O)[C@@H](O)[C@H](O)[C@H]1O)c1ccccc1 [amygdalin] (10 µM)
- morphology score [1]: 0.155
- SARS-CoV-2 infection rate [2]: 106% (inactive)

SMILES: OC[C@@H](O)[C@@H](O)[C@@H](O)CO [ribitol] (10 µM)
- morphology score [1]: 0.073
- SARS-CoV-2 infection rate [2]: 105% (inactive)

SMILES: Cc1csc2c(N[C@@H](C)CN3CCN(S(=O)(=O)c4ccc(Cl)c(Cl)c4)CC3)ncnc12 [LPA2-antagonist-1] (10 µM)
- morphology score [1]: 0.142
- SARS-CoV-2 infection rate [2]: 100% (inactive)

SMILES: C[C@@H]1O[C@@H](OC[C@H]2O[C@@H](Oc3c(-c4ccc(O)c(O)c4)oc4cc(O)cc(O)c4c3=O)[C@H](O)[C@@H](O)[C@@H]2O)[C@H](O)[C@H](O)[C@H]1O [rutin] (10 µM)
- morphology score [1]: -0.197
- SARS-CoV-2 infection rate [2]: 112% (inactive)

SMILES: CN1CCN(c2ccc(/C=C(\C#N)c3ccccc3Br)cc2)CC1 (10 µM)
- morphology score [1]: -0.13
- SARS-CoV-2 infection rate [2]: 116% (inactive)

SMILES: Cc1cc(=O)[nH]c(=S)[nH]1 [methylthiouracil] (10 µM)
- morphology score [1]: 0.0905
- SARS-CoV-2 infection rate [2]: 104% (inactive)

SMILES: NCCNC(=O)c1ccc(Cl)cn1 [lazabemide] (10 µM)
- morphology score [1]: 0.0341
- SARS-CoV-2 infection rate [2]: 106% (inactive)

SMILES: CCCCNc1c(C(=O)OCC)c(C)nc2c1cnn2CC [tracazolate] (10 µM)
- morphology score [1]: 0.174
- SARS-CoV-2 infection rate [2]: 92.5% (inactive)

SMILES: C=Cc1c(C)c2cc3nc(c(CC(=O)O)c4[n-]c(cc5nc(cc1[n-]2)C(C)=C5CC)c(C)c4C(=O)O)[C@@H](CCC(=O)O)[C@@H]3C.[Cu+2] [chlorophyllin-copper] (10 µM)
- morphology score [1]: -0.0712
- SARS-CoV-2 infection rate [2]: 108% (inactive)

SMILES: COc1ccc2c(O[C@@H]3C[C@H]4C(=O)N[C@]5(C(=O)NS(=O)(=O)C6CC6)C[C@H]5/C=C\CCCCN(C)C(=O)[C@@H]4C3)cc(-c3nc(C(C)C)cs3)nc2c1C [simeprevir] (10 µM)
- morphology score [1]: 0.0609
- SARS-CoV-2 infection rate [2]: 88.5% (inactive)

SMILES: CC(C)CC(=O)Nc1n[nH]c2c1CN(C(=O)C1CCN(C)CC1)C2(C)C (10 µM)
- morphology score [1]: 0.099
- SARS-CoV-2 infection rate [2]: 113% (inactive)

SMILES: c1ccc(N2CCN(Cc3nc4ccccc4[nH]3)CC2)nc1 (10 µM)
- morphology score [1]: 0.136
- SARS-CoV-2 infection rate [2]: 104% (inactive)

SMILES: CCC(CC)(CC(=O)Nc1cccc(/C=C/c2nc(C3CCC3)cs2)c1)C(=O)O [cinalukast] (10 µM)
- morphology score [1]: 0.068
- SARS-CoV-2 infection rate [2]: 105% (inactive)

SMILES: CCC[C@@H]1C[C@@H](C(=O)N[C@@H]([C@H]2O[C@H](SC)[C@H](OP(=O)(O)O)[C@@H](O)[C@H]2O)[C@H](C)Cl)N(C)C1 [Clindamycin phosphate] (10 µM)
- morphology score [1]: -0.0234
- SARS-CoV-2 infection rate [2]: 107% (inactive)

SMILES: Cc1cc(C(C)(C)CC(C)(C)C)ccc1OCCOCC[N+](C)(C)Cc1ccccc1 [methylbenzethonium-chloride] (10 µM)
- morphology score [1]: -0.0681
- SARS-CoV-2 infection rate [2]: 101% (inactive)

SMILES: CCN(c1cc(C#CCN2CCOCC2)cc(C(=O)NCc2c(C)cc(C)[nH]c2=O)c1C)[C@H]1CC[C@H](N(C)CCOC)CC1 (10 µM)
- morphology score [1]: 0.163
- SARS-CoV-2 infection rate [2]: 100% (inactive)

SMILES: CNc1cc2[nH]c(=O)n(-c3ccc(NC(=O)NS(=O)(=O)c4ccc(Cl)s4)cc3)c(=O)c2cc1F [elinogrel] (10 µM)
- morphology score [1]: 0.235
- SARS-CoV-2 infection rate [2]: 87.5% (inactive)

SMILES: CC#CCn1c(N2CCC[C@@H](N)C2)nc2c1c(=O)n(Cc1nc(C)c3ccccc3n1)c(=O)n2C [linagliptin] (10 µM)
- morphology score [1]: -0.0102
- SARS-CoV-2 infection rate [2]: 110% (inactive)

SMILES: CN1[C@@H]2CC[C@H]1C[C@@H](OC1c3ccccc3CCc3ccccc31)C2 [deptropine] (0.833333 µM)
- morphology score [1]: 0.24
- SARS-CoV-2 infection rate [2]: 100% (inactive)

SMILES: c1ccc([C@H]2CNCc3ccccc32)cc1 [4-phenyl-1,2,3,4-tetrahydroisoquinoline] (10 µM)
- morphology score [1]: -0.263
- SARS-CoV-2 infection rate [2]: 114% (inactive)
